# Screening results from PubChem.
# ERa coact inh – blocks coactivator binding to human estrogen receptor alpha; P03372; TR-FRET ER-alpha LBD / SRC-1 peptide, estradiol-bound; inhibition, % at 25.6 µM; 1.7% of 86,000 active; AID 629; in the data active = inhibition above about 50%
# PLK1 PBD inh – Plk1 (human) PBD binding inhibition. P53350. Plk1 PBD phosphopeptide binding, fluorescence polarization. inhibition, %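 (tested at about 20 µM)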. 0.13% of 97,000 active; in the data active = inhibition above about 34%, passing the limit was not always enough
# ERa coact pot – ER-alpha (human) coactivator binding potentiation. P03372. TR-FRET ERalpha-LBD/SRC-Cy5 coactivator binding, 2 h; 100 = basal binding, no effect. coactivator binding (% of control), % at 25.6 µM. 1.3% of 86,000 active. AID 639; in the data active = activity above about 200%;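 also: binding measured in presence of low estradiol as agonist stimulus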
# ERb coact inh – ER-beta (human) coactivator binding inhibition; 1.3% of 86,000 active; inhibition, % at 25.6 µM; TR-FRET ER-beta LBD / SRC1-Cy5 peptide binding; receptor agonist-loaded with 1 µM estradiol; AID 633;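 active = compounds whose percent inhibition of the receptor-coactivator binding signal exceeds about 50% in the single-dose screen, limit read from the data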
# Smad3 FoxH1 inh – Smad3 (human) transcription factor binding inhibition; TR-FRET Smad3/Dy647-FoxH1 peptide binding, europium anti-His; inhibition, % at 25 µM; AID 630; P84022; 0.29% of 88,000 active;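 active = compounds that reduce the energy-transfer binding signal between the protein and its labelled peptide by more than half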
# Target sequence (P84022 whole entry, looked up): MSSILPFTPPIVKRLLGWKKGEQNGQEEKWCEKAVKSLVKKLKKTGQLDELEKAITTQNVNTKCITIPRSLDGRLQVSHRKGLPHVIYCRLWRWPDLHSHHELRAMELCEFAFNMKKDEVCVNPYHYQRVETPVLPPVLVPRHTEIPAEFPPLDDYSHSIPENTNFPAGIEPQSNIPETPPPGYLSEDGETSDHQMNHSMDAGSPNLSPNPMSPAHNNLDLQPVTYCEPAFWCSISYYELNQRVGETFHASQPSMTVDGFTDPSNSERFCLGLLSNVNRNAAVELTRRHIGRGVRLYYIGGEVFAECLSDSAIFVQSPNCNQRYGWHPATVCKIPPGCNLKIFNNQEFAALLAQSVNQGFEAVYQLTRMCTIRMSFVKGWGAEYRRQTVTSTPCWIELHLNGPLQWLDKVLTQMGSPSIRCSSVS
# PLK1 kinase inh – blocks human PLK1 kinase activity | P53350 | recombinant PLK1 kinase, TR-FRET peptide phosphorylation | inhibition, % at 10 µM | 0.53% of 97,000 active | AID 619;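 active = inhibition of 50% or more in the single-concentration screen; inactive = inhibition below 50%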
# A number is an active result; 0 = inactive; - = not tested or not shown; [ ] = another dose, or the depositor's remark. Only some compounds are listed: those with a hit (about 3.3% of all), similar ones and a draw of the others.
SMILES,ERa coact inh,PLK1 PBD inh,ERa coact pot,ERb coact inh,Smad3 FoxH1 inh,PLK1 kinase inh
N=c1nc(N)nc(N)n1-c1ccc(S(N)(=O)=O)cc1,-,-,-,-,0,-
COc1ccc(NC(=O)c2noc3c2CCC3)cc1,86[fluorescence artefact?],0,0,90[fluorescence artefact?],0,0
C[C@@]12CC[C@@H]3[C@H](CC=C4C[C@@H](O)CC[C@@]43C)[C@H]1CC[C@H]2N(CCO)CCO,-,-,-,-,0,-
Cc1onc(-c2ccccc2)c1C(=O)Nc1nc(-c2cc(F)ccc2F)cs1,0,0,208[fluorescence artefact?],0,0,0
Cc1ccc(S(=O)(=O)Oc2cc(S(=O)(=O)O)cc3cc(S(=O)(=O)O)cc(N)c23)cc1,-,-,-,-,0,-
COc1nc(-c2ccc(C)cc2)ccc1-c1noc(-c2ccco2)n1,0,0,237,0,0,0
CCc1ccc2nc(NC(=O)CSCc3c(C)noc3C)sc2c1,0,0,0,91[fluorescence artefact?],0,0
COc1nc(-c2ccc(C)cc2)ccc1-c1noc(-c2cccnc2)n1,0,-,557[fluorescence artefact?],0,0,-
O=C1Nc2ccccc2C1=Nc1cccc2ncccc12,-,-,-,-,0,-
CN1CCN(c2ccccc2NC(=O)c2cc(Br)ccc2Cl)CC1,82[fluorescence artefact?],0,0,0,0,0
COC(=O)CC[C@@H](C)[C@@H]1CC[C@@H]2[C@H]3CC[C@H]4C[C@@H](O)CC[C@]4(C)[C@@H]3CC[C@]21C,-,-,-,-,0,-
COC(=O)c1ccc(CSc2nc3c(cnn3-c3ccc(F)cc3)c(=O)[nH]2)o1,0,0,517,0,0,0
Cc1ccccc1-c1nnc(SCC(=O)Nc2cccc(C)c2C)o1,0,0,0,0,0,0
Cc1ccc(CNc2ccc(O)cc2)cc1,0,0,0,64.5[fluorescence artefact?],0,0
CCOc1cc(/C=C2/C(=N)N3C=CSC3=NC2=O)ccc1OCCCOc1ccccc1C,0,0,0,0,0,0
O=C(CSc1oc(-c2ccc(F)cc2)nc1S(=O)(=O)c1ccc(F)cc1)NCC1CCCO1 (stereo not given),0,0,0,0,0,0
NC(=O)C/C=C/CC(N)=O,-,-,-,-,0,-
Cc1onc(-c2ccccc2)c1C(=O)Nc1cccc2nsnc12,0,0,266,0,0,0
c1coc(-c2nn3c(-c4ccco4)nnc3s2)c1,57.7[fluorescence artefact?],0,0,55.4,0,0
Cc1ccccc1-c1ccc(Nc2ccc(N3CCOCC3)cc2)nn1,99[fluorescence artefact?],0,0,80[fluorescence artefact?],0,0
COc1ccc(CC(=O)N2CC(C)CC(C)C2)cc1OC (stereo not given),0,0,0,84[fluorescence artefact?],0,0
N#Cc1cc2ccccc2nc1SCC(=O)Nc1ccccc1N1CCOCC1,-,0,-,-,-,0
Cn1ncc(N)c1C(=O)Nc1cccc(C(F)(F)F)c1,0,-,0,0,0,-
c1ccc(-c2nnc(-c3ccccc3)c(-c3c[nH]c4ccccc34)n2)cc1,0,0,0,0,0,0
COc1ccc(N(CC(=O)Nc2ccc3c(c2)OCCO3)S(=O)(=O)c2c(C)noc2C)cc1,0,0,0,99[fluorescence artefact?],0,0
SMILES,ERa coact inh,PLK1 PBD inh,ERa coact pot,ERb coact inh,Smad3 FoxH1 inh,PLK1 kinase inh
C/C(N)=C(/C#N)C(=O)CSc1nnc(Nc2c(C)cccc2C)s1,87[fluorescence artefact?],-,0,93[fluorescence artefact?],0,-
N#CC1=C(N)SC(N)=C(C#N)C1CCC1CCCCC1,0,0,242,0,0,0
CN(C)CCN1CCc2ccccc21,0,0,0,55[fluorescence artefact?],0,0
Cc1nc(NCc2ccco2)c2c(C)c(C)sc2n1,0,0,0,0,0,0
NC(=O)COc1ccc(C2c3c(oc4ccccc4c3=O)C(=O)N2CC2CCCO2)cc1 (stereo not given),69.8,0,0,70.2,77.1,0
O=C(c1ccco1)[C@@H]1[C@@H]2C(=O)N(c3ccc(Br)cc3)C(=O)[C@@H]2C2c3ccccc3C=CN21 (stereo not given in full),0,0,0,0,0,0
CC1CC(C)CN(C(=O)CSc2nc(Cc3cccs3)nc3ccccc23)C1 (stereo not given),-,0,-,-,-,0
CCOC(=O)c1ccccc1NC(=O)CSc1nc(N)cc(N)n1,0,0,0,0,0,0
Cc1cccc2cc(C#N)c(SCC(=O)N3CCC(C)CC3)nc12,0,0,217[fluorescence artefact?],0,0,0
CCc1cc2c(=O)n(CC)c(SC(C)C(=O)Nc3c(C)n(C)n(-c4ccccc4)c3=O)nc2s1 (stereo not given),0,0,0,55.5,0,0
CCc1nc(SCC(=O)N2CCC(Cc3ccccc3)CC2)c2c(=O)n(C)c(=O)n(C)c2n1,-,0,-,-,-,0
O=S(=O)(O)c1ccc2c(N=Nc3c(O)ccc4ccccc34)cccc2c1,-,-,-,-,0,-
CN1CCN(C(=S)c2ccc(OCC(=O)Nc3cccc(C(F)(F)F)c3)cc2)CC1,-,0,-,-,-,0
O=C(O)c1ccc(Cc2ccccc2C(=O)O)cc1,-,-,-,-,0,-
COc1ccc(C(=O)CCN2CCCCCC2)cc1,-,0,-,-,-,0
Cc1nc(Oc2cccc(Cl)c2)c2oc3ccccc3c2n1,0,0,0,74[fluorescence artefact?],0,0
CC(C)c1nc2sc3c(NCc4ccccc4)ncnc3c2c2c1COC(C)(C)C2,0,0,366[fluorescence artefact?],0,0,0
O=C(Nc1nnc(-c2ccc3c(c2)CCCC3)o1)c1ccccc1,0,0,0,0,0,0
N#CCCN/N=C(/Cc1nc2ccccc2[nH]1)c1cccc(Cl)c1,-,0,-,-,-,0
COc1ccc(/C=C(/C#N)c2cccnc2)cc1OC,0,-,0,0,0,-
N#CC1=C(SCC(=O)NC2CC2)NC(=O)C(C#N)C12CCCCC2 (stereo not given),0,0,0,0,0,0
CCOc1nc(C)ccc1-c1noc(-c2ccccc2OC)n1,0,0,0,0,0,0
O=C(Nc1cccnc1N1CCOCC1)c1cc2ccccc2oc1=O,0,-,0,0,0,-
Cc1cc(SCC(=O)c2cc3ccccc3o2)nc2ccccc12,0,0,228[fluorescence artefact?],0,0,0
Cn1c(=O)c2c(nc(Cc3ccccc3)n2CC(=O)O)n(C)c1=O,-,-,-,-,0,-
SMILES,ERa coact inh,PLK1 PBD inh,ERa coact pot,ERb coact inh,Smad3 FoxH1 inh,PLK1 kinase inh
O=C1C2CC=C(Cl)CC2C(=O)N1CCCCCCN1C(=O)C2CC=C(Cl)CC2C1=O (stereo not given),56.0,0,0,0,0,0
CN(C)S(=O)(=O)c1ccc(C(=O)Nc2nnc(Cc3ccccc3)s2)cc1,0,0,0,0,0,0
COc1ccc2cc(C#N)c(SCC(=O)N3CCCC3)nc2c1,0,0,0,0,0,0
COc1cccc2sc(Nc3nnc(-c4ccc(F)cc4)o3)nc12,65,0,0,0,0,0
COC(=O)c1ccc(CSc2nc3c(cnn3-c3ccccc3)c(=O)[nH]2)o1,0,0,258[fluorescence artefact?],0,0,0
O=C(CCc1ccccc1O)N/N=C/c1ccc(Sc2cccc3cccnc23)o1,0,0,0,0,0,0
Cn1c(SCC(=O)NCc2ccco2)nc2ccccc2c1=O,0,0,0,0,0,0
O=C(Cn1nc(Cl)nc1Cl)c1cc2ccccc2oc1=O,54.6[fluorescence artefact?],0,0,0,0,0
CCc1nc(SCC(=O)N2CCC(C)CC2)c2c(=O)n(C)c(=O)n(C)c2n1,0,0,0,0,0,67.7
